High-throughput results: PubChem, Sanford-Burnham Center for Chemical Genomics
A selection: hits, their analogues and other compounds. The true share with any hit is near 0.71%.
hiPSC survival: enhancers of human iPSC single-cell survival; hiPSC single-cell survival, ATPlite luminescence; 100% = ROCK inhibitor wells, 0% = DMSO; survival enhancement, % at 20 µM; 0.044% of 360,000 active; AID 602274; in the data active means survival enhancement above about 18%;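 further: cells exposed to compounds for 16 hours before the ATP read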
H9c2 TAG inh: reduces triacylglycerol accumulation in H9c2 cells; Nile Red lipid (TAG) fluorescence; cells loaded with 200 µM oleic acid; inhibition, % at 12.5 µM; 0.66% of 230,000 active; AID 651582;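 active means pattern-corrected inhibition of lipid staining of at least 50% with the nuclear-stain viability signal not falling by more than 50%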
beta cell repl: induces beta-cell replication in MIN6 cells. proliferation, % at 10 µM. 0.29% of 330,000 active. MIN6 cells proliferation, ATPlite luminescence, 48 h; cells starved in 0.2% serum; 100% = growth in 10% serum;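 active means compounds whose signal lies at least 3.5 SD above the mean of all wells on their plate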
TAG conf: triacylglycerol accumulation inhibition, confirmation | shares compounds with H9c2 TAG inh | inhibition, % at 12.5 µM | 71% of 990 active | H9c2 lipid accumulation, Nile Red fluorescence; cells loaded with 200 µM oleic acid;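 active means mean inhibition across replicates of 40% or more; inactive means mean inhibition below 40%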
Hits are given with their value; 0 = inactive; - = no result given.

SMILES | hiPSC survival | H9c2 TAG inh | beta cell repl | TAG conf
Cc1ccc2[nH]c(-c3ccccc3)cc(=O)c2c1 | 0 | 53 | 0 | 58
Fc1cccc(Nc2nc(-c3ccncc3)nc3ccccc23)c1 | 0 | 69 | 0 | 63
CCCC(=O)Nc1ccc2nc(SCC(=O)N3CCCC3)sc2c1 | 0 | 0 | 0 | -
COc1ccccc1NC(=O)c1ccccc1S(=O)(=O)c1ccc([N+](=O)[O-])cc1 | 0 | 54 | 0 | 0
COC(=O)c1onc(-c2c(Cl)cccc2Cl)c1C(=O)OC | 0 | 0 | 0 | -
Cc1ccc(CN2CCC(C)(Oc3cccc(Cl)c3)C2)cc1 (stereo unspecified) | 0 | 0 | - | -
CNc1oc(-c2ccco2)nc1C#N | 0 | 0 | 0 | -
O=C(c1ccoc1)N1CCN(c2cc(-c3ccncc3)nc3cc(-c4cccc(Cl)c4)nn23)CC1 | 0 | 62.9 | - | 49.4
O=C(COc1ccc(Cl)cc1Cl)NN=C1c2ccccc2-c2ccccc21 | 0 | 51 | 0 | 0
O=C(Nc1ccc2c(c1)OCCO2)C(C1CC1)N1CCN(c2ccc(C(F)(F)F)cn2)CC1 (stereo unspecified) | 0 | - | - | -
CON(c1nc(Cl)nc(N(C)C)n1)S(=O)(=O)c1ccc(C)cc1 | 0 | - | 0 | -
COc1nc(NC(C)(C)C)nc(Oc2ccc(=O)n(C)n2)n1 | 0 | 0 | 0 | -
CN[C@H]1C[C@H]2c3[nH]c4ccc(-c5ccc(OC)cc5)cc4c3CCN2C(=O)[C@H]1[C@H](C)O | 0 | 0 | - | -
O=C(CSc1nc2ccccc2c(=O)n1Cc1ccco1)c1ccccc1 | 0 | - | 0 | -
Nc1ccc(Nc2nc(-c3cc4ccccc4oc3=O)cs2)cc1 | 0 | 0 | 0 | -
CCOC(=O)c1[nH]c(C)c(C(=O)Nc2cc(Cl)ccc2C)c1C | 0 | - | 0 | -
C[C@H]1CN([C@@H](C)CO)C(=O)c2cc(Br)cnc2O[C@H]1CN(C)S(=O)(=O)c1ccccc1F | 0 | 0 | - | -
COc1cc2c(cc1OC)C(C)N(C(=O)c1cc3c(C)cc(C)cc3[nH]1)CC2 (stereo unspecified) | 0 | 54 | 0 | 59
COc1cc2c(cc1OC)C(C)N(C(=O)Nc1cc(C)cc(C)c1)CC2 (stereo unspecified) | 0 | - | 0 | -
Cc1ccc(-n2nc(C)c3c(C)c(CCC(=O)Nc4ccc(CN5CCCC5)cc4)c(C)nc32)cc1 | 0 | 65 | 0 | 59
CCCCn1nnnc1C1(C)CCC(=O)N1CCCN1CCOCC1 (stereo unspecified) | 0 | - | - | -
Cc1cn([C@H]2C[C@H](O)[C@@H](/C=C/C(=O)NCCN3CCCCC3)O2)c(=O)[nH]c1=O | 0 | - | - | -
CCOC(=O)C1CCN(C(=O)COC(=O)c2cccc(NS(=O)(=O)c3ccccc3)c2)CC1 | 0 | 0 | - | -
C=CCn1c(N)c(C(=O)Nc2ccccc2)c2nc3ccccc3nc21 | 0 | 78.3 | 0 | 88.3
CCCCNC(=O)CSc1nc2ccc(Nc3nc(N4CCOCC4)nc(N4CCOCC4)n3)cc2s1 | 0 | 56.7 | 0 | 0
SMILES | hiPSC survival | H9c2 TAG inh | beta cell repl | TAG conf
CCOC(=O)c1c(C)[nH]c(C(=O)OCC(=O)NCCc2ccc(OCC)c(OCC)c2)c1C | 0 | 56.7 | 0 | 63.1
CCOC(=O)C1CCCN1C(=O)c1ccc(OC)c(Br)c1 (stereo unspecified) | 0 | 0 | 0 | -
O=C(N/N=C/c1ccc2c(c1)OCO2)c1cc(-c2ccncc2)nc2ccccc12 | 0 | 53.7 | 0 | 66.9
CCCNC(=O)C1(C)CCCN(C(=O)CN2C(=O)c3ccccc3C2=O)C1 (stereo unspecified) | 0 | 0 | - | -
CC1CCN(CCC(=O)NN)CC1 | 0 | 0 | 0 | -
CCCN(CCC)CCCNC(=O)c1cc2cc3ccc(OC)cc3nc2o1 | 0 | 0 | 0 | -
COc1ccc(C(=O)NNC(=O)Cc2ccc(-c3ccccc3)cc2)cc1OC | 0 | 57 | 0 | 0
COc1ccc2nc(NC(=O)Cc3cccs3)sc2c1 | 0 | 0 | 0 | -
CN1Cc2c(N3CCOCC3)nc(SCc3ccccc3)c(C#N)c2CC1(C)C | 0 | - | 0 | -
CCCCCCN1C[C@H](n2cc(C3CC3)nn2)[C@@H](O)C[C@@H]1c1ccc(Cl)cc1 | 0 | 0 | - | -
O=C(NCc1ccccc1Cl)c1ccc2sc([C@H]3C[C@H](O)[C@@H](CO)O3)nc2c1 | 0 | 0 | - | -
Clc1ccc(Cn2ncc3c(N4CCN(c5ccccc5)CC4)ncnc32)cc1 | 0 | 0 | - | -
O=C1NC[C@H](CCCCN2CCN(Cc3ccccc3)C(=O)C2=O)N(CCC2CCCCC2)C1=O | 0 | - | - | -
CCCCNC(=O)C1(C)CCCCN1C(=O)c1cc2ccccc2s1 (stereo unspecified) | 0 | 0 | - | -
COc1ccc2cc3cc(C(=O)NCCc4ccc(OC)c(OC)c4)oc3nc2c1 | 0 | 67 | 0 | 44
CN(Cc1ccc(Cl)cc1)C(=O)CCl | 0 | 52 | 0 | 60
CCN(CC)S(=O)(=O)c1ccc(N2CCCC2)c(NC(=O)C2=COCCO2)c1 | 0 | 0 | 0 | -
CC(=O)Nc1ccc2[nH]c(C)cc(=O)c2c1 | 0 | 0 | 0 | -
